PubChem BioAssay (NCI)
This is part of a sample that, as a whole, favours compounds with a hit. Of some 79,000 tested, about 15% had one in any assay. Rule as the data show it: active = growth inhibition above about 70%; inactive = the rest.

Tests used:
[1] = NCI Yeast Anticancer Drug Screen. Data for the rad50 strain (AID 155);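 also: 0% = growth of vehicle-only cultures of the same strain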; conditions: S. cerevisiae rad50 strain growth inhibition; at 50.0 µM; stronger effect = higher value
Summary of the method: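 A DNA repair-deficient yeast mutant serves as the test organism; compound-induced growth inhibition is calculated against vehicle-treated cells.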

[2] = NCI Yeast Anticancer Drug Screen. Data for the mec2-1 strain (AID 157); conditions: S. cerevisiae mec2-1 strain, at 50.0 µM, stronger effect = higher value
Summary of the method: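 Growth inhibition is read against vehicle-treated controls after compound exposure of the mec2-1 yeast strain, which is defective in DNA damage repair or cell cycle control.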

[3] = NCI Yeast Anticancer Drug Screen. Data for the sgs1 mgt1 strain (AID 161);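 also: 0% = growth of cultures given vehicle only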; conditions: S. cerevisiae sgs1 mgt1 strain, at 50.0 µM, stronger effect = higher value
Summary of the method: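 Growth of a repair-deficient yeast mutant was monitored after compound treatment and expressed as inhibition relative to vehicle-treated cultures.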

[4] = NCI Yeast Anticancer Drug Screen. Data for the cln2 rad14 strain (AID 165);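 also: 0% = growth equal to vehicle treated cultures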; conditions: S. cerevisiae cln2 rad14 strain, at 50.0 µM, stronger effect = higher value
Summary of the method: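 Growth inhibition, relative to vehicle-treated controls, is the read-out. The test organism is a yeast strain with defined genetic alterations, cln2 rad14.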

[5] = NCI Yeast Anticancer Drug Screen. Data for the bub3 strain (AID 167); conditions: S. cerevisiae bub3 mutant strain, at 50.0 µM, stronger effect = higher value
Summary of the method: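 Inhibition values come from growth of compound-treated mutant yeast normalised to vehicle-treated controls.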

[6] = NCI Yeast Anticancer Drug Screen. Data for the mlh1 rad18 strain (AID 175); conditions: S. cerevisiae mlh1 rad18 strain growth inhibition; at 50.0 µM; stronger effect = higher value
Summary of the method: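 Cells of a genetically altered yeast strain, deficient in DNA damage repair, were treated with compound. Their growth was then compared with that of vehicle-treated cultures to give inhibition.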

Measured: growth inhibition

O=C(Nc1ccc(S(=O)(=O)N2CCCCC2)cc1)OC(c1ccccc1)c1ccccc1
inactive: [1] 38.3% | [2] -6.6% | [3] 27.4% | [4] 15.9% | [5] -11.7% | [6] 6.05%

C/C(=N\NC(=S)Nc1ccc([N+](=O)[O-])cc1S(=O)(=O)O)c1ccccn1
inactive: [1] 12.6% | [2] 20.4% | [3] -5.85% | [4] -2.35% | [5] -0.4% | [6] 22.9%

CC12CCC(NC(=O)C3CCCN3C(=O)OCc3ccccc3)CC1CCC1C2CCC2(C)C(NC(=O)C3CCCN3C(=O)OCc3ccccc3)CCC12 (stereo unspecified)
inactive: [1] -4.3% | [2] 4.15% | [3] -19.4% | [4] -46% | [5] -5.35% | [6] -3.2%

FC(F)(F)C(F)(F)c1nc(C(F)(F)C(F)(F)C(F)(F)c2noc(C(F)(F)C(F)(F)F)n2)no1
inactive: [1] 8.5% | [2] 16.9% | [3] 15% | [4] -31.3% | [5] -3% | [6] -6.3%

Nc1cc(=O)[nH]c(=S)n1-c1ccccc1
inactive: [1] -7% | [2] 2.5% | [3] -12.2% | [4] -16.1% | [5] -2.5% | [6] -9.65%

CCOC(=O)C1C(c2cc(OC)c(OC)c(OC)c2)c2cc3c(cc2OC1(C)N1CCCC1)OCO3 (stereo unspecified)
inactive: [1] 7.15% | [2] -0.45% | [3] -12.3% | [4] 20.5% | [5] 1.55% | [6] 22.1%

CC(=O)OC/C=C/CN(C)C
inactive: [1] 9.3% | [2] 4.6% | [3] -7.25% | [4] 7.8% | [5] -6.2% | [6] 16.5%

CCCN(CCN(CC)CC)C(=O)N(CC)CC
inactive: [1] -11% | [2] 14.3% | [3] 3.2% | [4] -19.1% | [5] 6.35% | [6] -17.6%

O=C(CC1(O)C(=O)Nc2ccccc21)c1ccc(O)cc1O (stereo unspecified)
inactive: [1] 13.2% | [2] 15.4% | [3] 12.1% | [4] 26.4% | [5] 14.3% | [6] 18.6%

CCO/C(O)=c1/s/c(=C2/SC(=S)N(c3ccc(C)cc3)C2=O)n(-c2ccccc2)c1=N
inactive: [1] -3.8% | [2] -16.8% | [3] -16.4% | [4] -55.5% | [5] -21.4% | [6] -28.4%

COC(=O)C1C(=O)C=C(C)C(C(=O)OC)C1c1ccccc1 (stereo unspecified)
inactive: [1] 7.7% | [2] -4.2% | [3] 6.15% | [4] -5.85% | [5] 12.5% | [6] 0.25%

CCc1cc(CC)n2cnnc2n1
inactive: [1] 16.7% | [2] -3.75% | [3] -9% | [4] -29.6% | [5] 7.2% | [6] -8.5%

CCCC(CCc1ccccc1)C(N)=O (stereo unspecified)
inactive: [1] 1.4% | [2] -5.7% | [3] 9.15% | [4] -7.35% | [5] 10.8% | [6] -1.9%

O=[N+]([O-])C(/C=C(\Cl)[N+](=O)[O-])=C(N1CCOCC1)N1CCOCC1
inactive: [1] -4.7% | [2] -1.2% | [3] 24.9% | [4] -9.5% | [5] 13.9% | [6] 5.45%

CCOP(=O)(OCC)C(C(=O)OC)C(=O)C(=O)Nc1c(C)cc(Br)cc1C (stereo unspecified)
inactive: [1] -42.1% | [2] -17.2% | [3] -23.9% | [4] -1.8% | [5] -3.85% | [6] -17.6%

C/C(CC/C(C)=N/O)=N\O
inactive: [1] 6.4% | [2] 4.25% | [3] -0.55% | [4] -9.45% | [5] 11.6% | [6] 9.7%

CCOC(=O)C1=C(NC(=O)C(c2ccccc2)c2ccccc2)OCC1
inactive: [1] 4.7% | [2] 4.75% | [3] 5.05% | [4] -48.5% | [5] -13.3% | [6] 7.85%

CCCCCCCCCCCCOc1ccc(Br)cc1
inactive: [1] 11.4% | [2] 9.25% | [3] 19% | [4] -23.4% | [5] -13.4% | [6] 8.7%

COc1cc(C=O)c(-c2cc(OC)c(OC)cc2C=O)cc1OC
inactive: [1] 5.9% | [2] -6.65% | [3] -8.8% | [4] 0.2% | [5] -12.4% | [6] -2.15%

COC(=O)c1c(C=O)cccc1[N+](=O)[O-]
inactive: [1] 22.7% | [2] -0.05% | [3] 1.75% | [4] 0.7% | [5] -14.1% | [6] 15.2%

CC/C=N/NC(=O)OCC
inactive: [1] -9.8% | [2] -4.85% | [3] -13.9% | [4] 1.1% | [5] -3.3% | [6] -6.85%
